Source: PubChem BioAssay (NCI)
Several values for one entry are separate records, joined by “and”; a condition that tells them apart may be missing. Equal entries are not always repeated. This is part of a sample that, as a whole, favours compounds with a hit. Of some 83,000 tested, about 20% had one in any assay.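 Single-concentration screen, 48 h exposure, 96-well plates. Endpoint: percent growth. Below 10 = active.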

Legend:
Assay in all cases: NCI-60 one-dose screen, 48 h (100 = growth as untreated, 0 = no growth, -100 = all killed)
HCT-15 colon = test system: HCT-15 colon
HT29 colon = test system: HT29 colon
SNB-75 CNS = test system: SNB-75 CNS
SNB-19 CNS = test system: SNB-19 CNS
U251 CNS = test system: U251 CNS
PC-3 prostate = test system: PC-3 prostate
SK-MEL-5 melanoma = test system: SK-MEL-5 melanoma
UACC-62 melanoma = test system: UACC-62 melanoma
LOX IMVI melanoma = test system: LOX IMVI melanoma
SK-MEL-28 melanoma = settings: 10 µM unless noted
SK-MEL-2 melanoma = test system: SK-MEL-2 melanoma
EKVX NSCLC = test system: EKVX NSCLC
SN12C renal = test system: SN12C renal
UO-31 renal = test system: UO-31 renal
TK-10 renal = test system: TK-10 renal
ACHN renal = test system: ACHN renal
CAKI-1 renal = settings: 10 µM unless noted
A498 renal = settings: 10 µM unless noted
CCRF-CEM leukemia = settings: 10 µM unless noted
MOLT-4 leukemia = settings: 10 µM unless noted

Measured: growth

COc1ccc2nc(Cl)cc(C)c2c1
inactive: HCT-15 colon; 10 µM unless noted 99.2% and 101% | HT29 colon; 10 µM unless noted 101% and 105% | SNB-75 CNS; 10 µM unless noted 99.2% and 98.3% | SNB-19 CNS; 10 µM unless noted 98.1% and 111% | U251 CNS; 10 µM unless noted 98.9% and 108% | PC-3 prostate; 10 µM unless noted 99.2% and 82.3% | SK-MEL-5 melanoma; 10 µM unless noted 98.8% and 120% | UACC-62 melanoma; 10 µM unless noted 94.4% and 95.2% | LOX IMVI melanoma; 10 µM unless noted 105% and 113% | SK-MEL-28 melanoma 104% and 118% | SK-MEL-2 melanoma; 10 µM unless noted 99.6% | EKVX NSCLC; 10 µM unless noted 80.4% and 97.6% | SN12C renal; 10 µM unless noted 107% and 103% | UO-31 renal; 10 µM unless noted 84.9% and 107% | TK-10 renal; 10 µM unless noted 73.7% and 78.9% | ACHN renal; 10 µM unless noted 105% and 118% | CAKI-1 renal 85.6% | A498 renal 86% and 83.4% | CCRF-CEM leukemia 100% and 88.9% | MOLT-4 leukemia 100% and 76.5%

Cn1cnc([N+](=O)[O-])c1Sc1ncnc2nc[nH]c12
inactive: HCT-15 colon; 10 µM unless noted 83.6% and 95.5% | HT29 colon; 10 µM unless noted 59.4% and 73.2% | SNB-75 CNS; 10 µM unless noted 39.2% and 58% | SNB-19 CNS; 10 µM unless noted 96.8% and 110% | U251 CNS; 10 µM unless noted 78.6% and 93.7% | PC-3 prostate; 10 µM unless noted 76.6% and 91.5% | SK-MEL-5 melanoma; 10 µM unless noted 77.9% | UACC-62 melanoma; 10 µM unless noted 20.2% and 35.8% | LOX IMVI melanoma; 10 µM unless noted 22.4% and 22.5% | SK-MEL-28 melanoma 105% and 116% | SK-MEL-2 melanoma; 10 µM unless noted 57.7% and 74.8% | EKVX NSCLC; 10 µM unless noted 83.3% and 109% | SN12C renal; 10 µM unless noted 75.8% and 83.2% | UO-31 renal; 10 µM unless noted 63.4% and 69% | TK-10 renal; 10 µM unless noted 52.8% and 44.3% | ACHN renal; 10 µM unless noted 84% and 121% | CAKI-1 renal 49.2% and 75.8% | A498 renal 87.7% and 103% | CCRF-CEM leukemia 48% and 42.6% | MOLT-4 leukemia 66.1% and 56.6%

Cc1ccc(S(=O)(=O)NCN2C(=O)c3ccccc3C2=O)cc1
inactive: HCT-15 colon; 10 µM unless noted 99.3% | HT29 colon; 10 µM unless noted 104% | SNB-75 CNS; 10 µM unless noted 96.9% | SNB-19 CNS; 10 µM unless noted 111% | U251 CNS; 10 µM unless noted 103% | PC-3 prostate; 10 µM unless noted 102% | SK-MEL-5 melanoma; 10 µM unless noted 112% | UACC-62 melanoma; 10 µM unless noted 111% | LOX IMVI melanoma; 10 µM unless noted 109% | SK-MEL-28 melanoma 111% | SK-MEL-2 melanoma; 10 µM unless noted 106% | EKVX NSCLC; 10 µM unless noted 119% | SN12C renal; 10 µM unless noted 98% | UO-31 renal; 10 µM unless noted 92.3% | TK-10 renal; 10 µM unless noted 108% | ACHN renal; 10 µM unless noted 108% | CAKI-1 renal 95.1% | A498 renal 111% | CCRF-CEM leukemia 91% | MOLT-4 leukemia 93.6%

CC1(C)OB(c2ccc(Cn3cc(F)c(=O)[nH]c3=O)cc2)OC1(C)C
inactive: HCT-15 colon; 10 µM 101% | HCT-15 colon; 50 µM 68.1% | HT29 colon; 10 µM 112% | HT29 colon; 50 µM 24.3% | SNB-75 CNS; 10 µM 103% | SNB-75 CNS; 50 µM 38.3% | SNB-19 CNS; 10 µM 103% | SNB-19 CNS; 50 µM 70.6% | U251 CNS; 10 µM 105% | U251 CNS; 50 µM 82.6% | PC-3 prostate; 10 µM 101% | PC-3 prostate; 50 µM 55.4% | SK-MEL-5 melanoma; 10 µM 98.4% | SK-MEL-5 melanoma; 50 µM 38.8% | UACC-62 melanoma; 10 µM 89.8% | UACC-62 melanoma; 50 µM 29.1% | LOX IMVI melanoma; 10 µM 98.2% | LOX IMVI melanoma; 50 µM 52.6% | SK-MEL-28 melanoma 99.4% | SK-MEL-2 melanoma; 10 µM 113% | SK-MEL-2 melanoma; 50 µM 41.5% | EKVX NSCLC; 10 µM 106% | EKVX NSCLC; 50 µM 72.1% | SN12C renal; 10 µM 102% | SN12C renal; 50 µM 80.8% | UO-31 renal; 10 µM 87.3% | UO-31 renal; 50 µM 72.8% | TK-10 renal; 10 µM 102% | TK-10 renal; 50 µM 79.3% | ACHN renal; 10 µM 103%
